From the supplement of paper PMC6555819

Columns and labels:
Assay in all cases: PBM binding z-score (relative to random genomic background probes); higher = stronger binding; sequences stand for … in GC…GCGATTGACAGCGTAGAATGAAGG
[1] = system: RARb homodimer (NR concentration 270 nM)
Summary of the method: (§1)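 Binding z-scores were set against random background probes. The data came from custom Agilent 4×180K protein-binding microarrays carrying double-stranded probes with 34-nt variable regions, incubated 1 h with ligand-free nuclear receptor dimers. Partner-specific antibodies detected binding, and scanned fluorescence was regression-normalized.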

[2] = system: RARg:RXRa (NR concentration 270 nM, RXRa partner concentration 90 nM)
Summary of the method: as §1

[3] = system: RARg homodimer (NR concentration 270 nM)
Summary of the method: as §1

[4] = system: RXRa DBDmut IVT, anti-RXR (DBD mutation: RXRa K156A/R161A, NR concentration 90 nM)
Summary of the method: as §1

[5] = system: RXRa homodimer (NR concentration 180 nM)
Summary of the method: as §1

[6] = system: THRa:RXRa (NR concentration 90 nM, RXRa partner concentration 90 nM)
Summary of the method: as §1

[7] = system: THRa homodimer (NR concentration 90 nM)
Summary of the method: as §1

[8] = system: VDR homodimer (NR concentration 270 nM)
Summary of the method: as §1

Sequence: CCTTACGGGTCACTCCAGGTTATAGCTTCGGAGT
- PBM binding z-score [1]: 3.13
- PBM binding z-score [2]: 4.36
- PBM binding z-score [3]: 4.47
- PBM binding z-score [4]: 1.65
- PBM binding z-score [5]: 4.42
- PBM binding z-score [6]: 4.92
- PBM binding z-score [7]: 0.616
- PBM binding z-score [8]: 1.61

Sequence: GCGCCTGGGGCAAAGCAGGTTACCATAAGGTTGG
- PBM binding z-score [1]: 0.951
- PBM binding z-score [2]: 0.319
- PBM binding z-score [3]: 0.493
- PBM binding z-score [4]: -0.424
- PBM binding z-score [5]: 0.237
- PBM binding z-score [6]: 2.96
- PBM binding z-score [7]: -0.193
- PBM binding z-score [8]: -0.387

Sequence: TCATATAGGTAAAGGAGAAAGTCGAACGATATGA
- PBM binding z-score [1]: -0.643
- PBM binding z-score [2]: 0.547
- PBM binding z-score [3]: 0.358
- PBM binding z-score [4]: 0.825
- PBM binding z-score [5]: 0.676
- PBM binding z-score [6]: -0.227
- PBM binding z-score [7]: -0.866
- PBM binding z-score [8]: -0.11

Sequence: TCTTGTAGATCAACAGGAGGTTACGAAAGATCGA
- PBM binding z-score [1]: 0.979
- PBM binding z-score [2]: 1.06
- PBM binding z-score [3]: 0.394
- PBM binding z-score [4]: 0.347
- PBM binding z-score [5]: 1.19
- PBM binding z-score [6]: 1.5
- PBM binding z-score [7]: -0.205
- PBM binding z-score [8]: 0.0245

Sequence: CGTCCAAGGTCATAGGATGTCAGTGAAGACAGAT
- PBM binding z-score [1]: 4.04
- PBM binding z-score [2]: 5.95
- PBM binding z-score [3]: 6.37
- PBM binding z-score [4]: 3.93
- PBM binding z-score [5]: 6.11
- PBM binding z-score [6]: 4.28
- PBM binding z-score [7]: 2.46
- PBM binding z-score [8]: 3.2

Sequence: ATCGAAAGGTCGTAAGGTGAGTATACAGAAAGGC
- PBM binding z-score [1]: 3.06
- PBM binding z-score [2]: 4.61
- PBM binding z-score [3]: 3.87
- PBM binding z-score [4]: 1.72
- PBM binding z-score [5]: 5.29
- PBM binding z-score [6]: 3.35
- PBM binding z-score [7]: 1.64
- PBM binding z-score [8]: 1.24

Sequence: CCGACTGGGGCACGGTTACCATAACGCACAGCCA
- PBM binding z-score [1]: 0.696
- PBM binding z-score [2]: 0.548
- PBM binding z-score [3]: 1.13
- PBM binding z-score [4]: -1.14
- PBM binding z-score [5]: 0.163
- PBM binding z-score [6]: -0.214
- PBM binding z-score [7]: -0.521
- PBM binding z-score [8]: -0.442
